Bioassay records as filed in PubChem BioAssay.
Shn3 inh set2 = Schnurri-3 reporter inhibition in Clone20 osteoblasts | AID 588674 | Clone20 osteoblast Shn3 3'UTR firefly luciferase, 24 h | inhibition, % at 12.5 µM | hit rate 0.52% among 360,000;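 active means mean inhibition of at least 75% with every replicate also reaching 75%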
Peg3 promoter = Peg3 promoter activity inhibition; HeLa PEG-Prom luciferase reporter, luminescence, overnight; inhibition, % at 20 µM; hit rate 1.7% among 360,000;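 active means inhibition of at least 50% at 20 µM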
CF NFkB inh = blocks PAF-induced NF-kB reporter in cystic fibrosis cells | KKLEB NF-kB-GFP reporter, GFP fluorescence overnight | inhibition, % at 5 µM | hit rate 0.86% among 360,000 | AID 588850;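 active means at least 50% inhibition at 5 µM, scaled per plate between neutral and stimulator controls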;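 further: PAF is a Pseudomonas aeruginosa culture filtrate used as stimulus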
MITF TRPM1 inh = MITF TRPM1 promoter inhibition in SK-MEL-5 cells | SK-MEL-5 TRPM1 promoter luciferase, 24 h | inhibition, % at 12.5 µM | hit rate 0.83% among 330,000 | AID 488899;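 active means mean inhibition across replicates of 60% or more, whatever share of single replicates reaches that level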
HIF-2a inh = inhibitors of HIF-2a. 786-0 RCC cells HIF-2a reporter, luciferase luminescence, overnight. AID 624352. inhibition, % at 18.8 µM. hit rate 0.72% among 360,000;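 active means inhibition of the luminescence signal of 40% or more relative to plate controls, in a single-dose primary screen at 18.75 µM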
KKLEB cytotox = CF airway cell cytotoxicity counter-screen. KKLEB CF airway cells viability, ATPlite luminescence, overnight; active compounds read low; cells stimulated with P. aeruginosa culture filtrate. hit rate 0.36% among 360,000. activity change (cytotoxicity), % at 5 µM. AID 602141;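 active means corrected activity change at or below -50% at 5 µM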
Large screens that a line does not name were inactive. A selection: hits, their analogues and other compounds. The true share with any hit is near 2.8%.

CCc1nc2ccc(C(=O)N(C)CCN(C)C)cn2c1N(C)Cc1cc2ccccc2s1	none (no result: MITF TRPM1 inh)
Cc1ccc(CNC(=O)CSc2c3c(nc4ccc(Cl)cc24)CCCC3)o1	Shn3 inh set2 84
O=C(N/N=C/c1cc(Cl)cc(Cl)c1O)c1ccncc1	MITF TRPM1 inh 64.0
COc1ccc(C(=O)c2sc(NC(C)C)nc2N)cc1OC	CF NFkB inh 58
CCCCn1c(N)c(N(CCOC)C(=O)CSCc2ccc(C)cc2)c(=O)[nH]c1=O	none
Cc1ccc2ccc(C(Nc3ccccn3)c3ccccc3)c(O)c2n1 (stereo not given)	none (no result: MITF TRPM1 inh)
C=CCn1c(SCC(=O)Nc2sccc2C(N)=O)nc2ccccc2c1=O	none
CNC(=O)NC(=O)C(C)OC(=O)CCCc1nc2ccccc2s1 (stereo not given)	none
c1ccc(CN2CCC(Nc3nc(-c4ccccc4)nc4ccccc34)CC2)cc1	Peg3 promoter 75
COc1ccc(/C=C2\SC(=S)N(CCC(=O)NC3=NCCS3)C2=O)cc1OC	HIF-2a inh 54.4
COc1ccccc1CNc1nc(NCc2ccc3occc3c2)c2sccc2n1	Peg3 promoter 90.5 (no result: MITF TRPM1 inh)
Cc1ccc2nc(/C(C#N)=C\c3ccc(Oc4ccc([N+](=O)[O-])cn4)cc3)[nH]c2c1	none
CCOc1ccc(N2CC(NS(=O)(=O)c3cccnc3)CC2=O)cc1 (stereo not given)	none
CC(=O)N(c1cc(C)ccc1C)c1ccccc1[N+](=O)[O-]	none
O=C(Nc1ccc(N2CCOCC2)cc1)c1ccc([N+](=O)[O-])o1	Peg3 promoter 102
N=C1S/C(=C\c2ccccc2F)C(=O)N1c1ccc(F)cc1	none
COc1ccccc1NC(=O)c1ccc(NC(=O)c2ccc(=O)[nH]c2)cc1	none
COC(=O)/C(=C\c1ccc(O)cc1)c1nc2ccccc2[nH]1	none
Cc1ccc2nc(/C(C#N)=C/c3ccc(-c4cccc([N+](=O)[O-])c4)o3)[nH]c2c1	Peg3 promoter 115
COc1ccc(CNC(=O)c2cccc3c(-c4cccnc4)coc23)cc1OC	Shn3 inh set2 88 (no result: MITF TRPM1 inh)
COc1ccc(/C=N/n2cnc3c([nH]c4ccc(C)cc43)c2=O)cc1CN1CCCC1	Peg3 promoter 76.8, MITF TRPM1 inh 82.5
COc1ccc(CCn2c(SCC(=O)Nc3cc(C)on3)nc3ccccc3c2=O)cc1OC	CF NFkB inh 64.1, KKLEB cytotox -78.8
CCOC(=O)N1CCC(N2C(=O)c3ccccc3C2Nc2ccc3c(c2)OCCO3)CC1 (stereo not given)	MITF TRPM1 inh 70.7
CN(C)CCNc1ncnc2c1sc1nc(-c3ccccc3)c3c(c12)CCCC3	Peg3 promoter 111
Cc1ccc2c(c1)N(C)/C(=C/c1cccc[n+]1C)S2	Shn3 inh set2 88
CC(C)(C)CN1CCC(Oc2cccc(C(=O)N3CCC[C@H]3CO)c2)CC1	none
COc1ccc(CC(N)c2csc(NC(=O)C(c3ccccc3)c3ccccc3)n2)cc1 (stereo not given)	Peg3 promoter 98 (no result: MITF TRPM1 inh)
CCC1(c2ccccc2)NC(=O)N(CC(=O)N(C)Cc2c(F)cccc2Cl)C1=O (stereo not given)	none
O=C(Cn1nnc(-c2ccc(CN3CCOCC3)cc2)n1)Nc1nc(-c2ccccc2)cs1	KKLEB cytotox -51
COCCCN1C(=O)C(CC(=O)NC2CCCC2)CC(C(=O)N(C(C)C)C(C)C)=C1C (stereo not given)	none (no result: MITF TRPM1 inh)
CCN(CC)c1nc(NN)nc(Nc2ccc(C)c(Cl)c2)n1	none
COc1ccc(NC(=O)Nc2cccc3c2O[C@H](CN(C)C(=O)Nc2c(C)noc2C)[C@@H](C)CN([C@H](C)CO)C3=O)cc1	none
CC(=O)OCC(=O)[C@@]1(O)CC[C@H]2[C@@H]3CCC4=CC(=O)C=C[C@]4(C)[C@@]3(F)[C@@H](O)C[C@@]21C	CF NFkB inh 65
O=c1c2ccccc2nnn1CSc1ccccc1F	none
CCCCOC(=O)/C=C/c1ccc(OC(=O)OC)c(OC(=O)OC)c1	Shn3 inh set2 96
CCOc1ccc(S(=O)(=O)Nc2cccc(C(=O)N(C)CC(=O)Nc3cccc(OC)c3)c2)cc1	none
Cc1noc(C)c1NC(=O)N(C)C[C@@H]1Oc2ncc(Br)cc2C(=O)N([C@@H](C)CO)C[C@@H]1C	none (no result: MITF TRPM1 inh)
NC(=S)NN=C(c1ccc(Br)cc1)C1CC1	none
CC(C)=CCC/C(C)=C/CNC(=O)C[C@H]1C[C@H](C(=O)N2CCOCC2)[C@@]2(C)c3[nH]c4ccc(Cl)cc4c3CCN2C1=O	Peg3 promoter 55.6
COc1ccc(-c2csc3nc(-c4ccccc4OC)oc(=O)c23)cc1	none
C(=N\NCc1ccccc1)/c1ccc2ncccc2c1	none (no result: MITF TRPM1 inh)
Cc1[nH]c2ccccc2c1CCNC(=O)c1ccc2c(c1[N+](=O)[O-])C(=O)c1ccccc1C2=O	Peg3 promoter 101
COc1ccc(S(=O)(=O)NC2CC(=O)N(c3cccc(F)c3)C2)cc1OC (stereo not given)	none
Nc1cc2c(cc1Br)-c1c(C(=O)O)cccc1C2O (stereo not given)	Shn3 inh set2 86.1
CC(/C=C(\NC(=O)c1ccccc1)C(=O)N=Nc1c(O)[nH]c2ccc(C)cc12)=C\c1ccccc1	Peg3 promoter 53, CF NFkB inh 53
O=C(Nc1ccc(Cl)cc1)Nc1nnc(-c2ccncc2)s1	Peg3 promoter 63.8, CF NFkB inh 84.0, KKLEB cytotox -89.2
CC(=O)c1cccc(NC(=O)C2CC(=O)N(c3ccc4c(c3)OCCO4)C2)c1 (stereo not given)	none
COc1ccccc1C(CCNCc1ccccc1)c1ccc(OC(C)C)cc1 (stereo not given)	Peg3 promoter 100.5
Cc1cccc2cc3c(N)c(C(=O)Nc4ccc(N5CCOCC5)cc4)sc3nc12	Peg3 promoter 56
CC(C)(C)N(NC(=O)Nc1ccc(Cl)c(Cl)c1)C(=O)c1ccccc1	Peg3 promoter 61
CCOC(=O)C1=C(C)N(CCCC(=O)O)C(=O)NC1c1ccc2ccccc2c1 (stereo not given)	Shn3 inh set2 86.1
O=c1cc(-c2ccccc2)cc(-c2ccccc2)n1O	Shn3 inh set2 91.8
O=C(CCCN1C(=O)/C(=C/c2ccccc2Cl)SC1=S)N1CCCC1	HIF-2a inh 59
COC(=O)[C@@H](NC(=O)NC1CCCCC1C)C(C)C (stereo not given in full)	none
C[C@]12C=CC(=O)C=C1CC[C@@H]1C2C(O)C[C@@]2(C)C1CC[C@]2(O)C(=O)COC(=O)CCC(=O)NC(CC(=O)O)C(=O)O (stereo not given in full)	CF NFkB inh 76.9
